Only a selection was taken, and hits are over-represented in it overall.
miR-122 inh = activators of miR-122 sensor in Huh7 cells; Huh7 psiCHECK-miR122 Renilla luciferase sensor, 48 h; activation, % at 12.5 µM; actives 0.14% (n = 340,000);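 active = mean activation of 30% or more, with every replicate also reaching 30%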;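 note: 0% = median of neutral control wells and 100% = median of positive control wells; higher luciferase signal means stronger suppression of miR-122 activity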
Numbers without * were called inactive.

For CO[C@@H]1CN(C)C(=O)c2ccc(NS(=O)(=O)c3cccc(C)c3)cc2OC[C@@H](C)N(C(=O)Cc2cccnc2)C[C@H]1C the results were miR-122 inh -1.1.
`CCC(=O)N(C)C[C@@H]1Oc2cc(-c3cccnc3)ccc2S(=O)(=O)N([C@H](C)CO)C[C@H]1C` gave miR-122 inh -0.8.
`C[C@H]1CN([C@@H](C)CO)S(=O)(=O)c2ccc(-c3cccnc3)cc2O[C@@H]1CN(C)Cc1ccccn1` gave miR-122 inh -2.4.
For Cc1noc(C)c1NC(=O)N(C)C[C@H]1Oc2cc(C#CCC(C)C)ccc2S(=O)(=O)N([C@@H](C)CO)C[C@H]1C the results were miR-122 inh -54.4.
Screening Cc1cc(C)c(C)c(S(=O)(=O)NCc2ccncc2)c1C returned miR-122 inh -122.1.
For COc1ccc(C#Cc2cnc3c(c2)C(=O)N([C@H](C)CO)C[C@H](C)[C@@H](CN(C)CC2CCCC2)O3)cc1 the results were miR-122 inh 0.9.
O=C(Nc1ccc(OC(F)F)cc1)Nc1cccc(C(F)(F)F)c1 was read as miR-122 inh 44.1*.
Screening CCC(=O)N(C)C[C@H]1Oc2cc(C#Cc3cccnc3)ccc2S(=O)(=O)N([C@@H](C)CO)C[C@@H]1C returned miR-122 inh -21.7.
`CCC(=O)N(C)C[C@H]1Oc2ncc(-c3cccc(OC)c3)cc2C(=O)N([C@@H](C)CO)C[C@H]1C` gave miR-122 inh -3.6.
Cc1ccc(C)c(S(=O)(=O)NCCCc2ccccc2)c1 was read as miR-122 inh -92.7.
Screening CCCNC(=O)C[C@H]1CC[C@H]2[C@H](COc3ccc(NC(=O)c4ccc5c(c4)OCO5)cc3C(=O)N2C)O1 returned miR-122 inh -121.7.
COc1cccc(Nc2nc(NCC3CCCO3)c3ccccc3n2)c1 (centres undefined) was read as miR-122 inh 51.4*.
CC(=O)N(C)C[C@@H]1Oc2cc(C#CC3(O)CCCC3)ccc2S(=O)(=O)N([C@@H](C)CO)C[C@H]1C was read as miR-122 inh 2.8.
Screening C[C@@H]1CN([C@@H](C)CO)S(=O)(=O)c2ccc(-c3ccc(C(=O)N(C)C)cc3)cc2O[C@@H]1CN(C)C returned miR-122 inh 1.7.
CCCc1ccc(S(=O)(=O)NCCc2ccncc2)cc1 was read as miR-122 inh 36.1*.
`CCCC(NS(=O)(=O)c1ccc(Br)cc1)C(=O)O` (centres undefined) gave miR-122 inh 35.9*.
COc1cc(-c2nnc3sc(C4CCCCC4)nn23)cc(OC)c1OC was read as miR-122 inh 32.1*.
For COCCNC(=O)C[C@H]1CC[C@@H]2[C@H](COc3ccc(NC(=O)c4cnccn4)cc3C(=O)N2C)O1 the results were miR-122 inh 45.0*.
`COc1ccccc1-c1ccc2c(c1)O[C@H](CN(C)S(=O)(=O)c1ccc(C)cc1)[C@H](C)CN([C@@H](C)CO)S2(=O)=O` gave miR-122 inh -33.3.
COCC(=O)Nc1ccc2c(c1)OC[C@H](C)NC[C@@H](C)[C@@H](OC)CN(C)C2=O was read as miR-122 inh 0.4.
`C[C@@H]1CN([C@@H](C)CO)S(=O)(=O)c2ccc(C#Cc3ccccc3)cc2O[C@@H]1CN(C)S(=O)(=O)c1ccccc1F` gave miR-122 inh -23.6.
CN1C(=O)c2cc(NC(=O)Nc3ccccc3F)ccc2OC[C@@H]2O[C@@H](CC(=O)NCc3ccc(-c4ccccc4)cc3)CC[C@H]21 was read as miR-122 inh 47.8*.
`C[C@@H]1CN([C@@H](C)CO)C(=O)c2cc(C#CC3CC3)cnc2O[C@H]1CN(C)Cc1ccncc1` gave miR-122 inh -0.7.
C[C@H](CO)N1C[C@H](C)[C@@H](CN(C)Cc2ccc(C(=O)O)cc2)Oc2ncc(-c3ccc(F)cc3)cc2C1=O was read as miR-122 inh 3.5.
COCC#Cc1ccc2c(c1)O[C@@H](CN(C)C(=O)COC)[C@H](C)CN([C@@H](C)CO)S2(=O)=O was read as miR-122 inh 0.3.
For CC(C)CC#Cc1cnc2c(c1)C(=O)N([C@H](C)CO)C[C@H](C)[C@@H](CN(C)C(=O)C1CCCCC1)O2 the results were miR-122 inh -10.4.
Screening CCCNC(=O)Nc1ccc2c(c1)OC[C@@H](C)N(C)C[C@H](C)[C@H](OC)CN(C)C2=O returned miR-122 inh 0.0.
Screening COc1ccc(C#Cc2ccc([C@@H]3[C@@H](CO)N4CCCCN(C(=O)Nc5ccccc5)C[C@H]34)cc2)cc1 returned miR-122 inh 33.9*.
Screening CCCNC(=O)N1C[C@H](C)[C@H](OC)CN(C)C(=O)c2cc(NS(=O)(=O)CC)ccc2OC[C@@H]1C returned miR-122 inh -23.7.
Screening COCC(=O)N(C)C[C@H]1Oc2ncc(/C=C/c3ccccc3)cc2C(=O)N([C@@H](C)CO)C[C@@H]1C returned miR-122 inh -3.0.

Screening results deposited in PubChem BioAssay by Broad Institute.
